Results from the supplement of paper PMC11732987, “Enantioselective OTUD7B fragment discovery through chemoproteomics screening and high-throughput optimisation” (Communications Chemistry, 2025).

Experiments:
Assay in all cases: log2 ratio of Biotin-Ahx-Ub-VS probe labelling (fragment/DMSO); higher = less target engagement (more negative = stronger competition), active = hit call of the paper (q ≤ 0.05, log2 ratio ≤ -1)
Settings in all cases: compound concentration: 200 uM; treatment time: 3 h
USP42 = target: T1, USP42 (UniProt Q9H9J4)
T1 sequence (whole entry): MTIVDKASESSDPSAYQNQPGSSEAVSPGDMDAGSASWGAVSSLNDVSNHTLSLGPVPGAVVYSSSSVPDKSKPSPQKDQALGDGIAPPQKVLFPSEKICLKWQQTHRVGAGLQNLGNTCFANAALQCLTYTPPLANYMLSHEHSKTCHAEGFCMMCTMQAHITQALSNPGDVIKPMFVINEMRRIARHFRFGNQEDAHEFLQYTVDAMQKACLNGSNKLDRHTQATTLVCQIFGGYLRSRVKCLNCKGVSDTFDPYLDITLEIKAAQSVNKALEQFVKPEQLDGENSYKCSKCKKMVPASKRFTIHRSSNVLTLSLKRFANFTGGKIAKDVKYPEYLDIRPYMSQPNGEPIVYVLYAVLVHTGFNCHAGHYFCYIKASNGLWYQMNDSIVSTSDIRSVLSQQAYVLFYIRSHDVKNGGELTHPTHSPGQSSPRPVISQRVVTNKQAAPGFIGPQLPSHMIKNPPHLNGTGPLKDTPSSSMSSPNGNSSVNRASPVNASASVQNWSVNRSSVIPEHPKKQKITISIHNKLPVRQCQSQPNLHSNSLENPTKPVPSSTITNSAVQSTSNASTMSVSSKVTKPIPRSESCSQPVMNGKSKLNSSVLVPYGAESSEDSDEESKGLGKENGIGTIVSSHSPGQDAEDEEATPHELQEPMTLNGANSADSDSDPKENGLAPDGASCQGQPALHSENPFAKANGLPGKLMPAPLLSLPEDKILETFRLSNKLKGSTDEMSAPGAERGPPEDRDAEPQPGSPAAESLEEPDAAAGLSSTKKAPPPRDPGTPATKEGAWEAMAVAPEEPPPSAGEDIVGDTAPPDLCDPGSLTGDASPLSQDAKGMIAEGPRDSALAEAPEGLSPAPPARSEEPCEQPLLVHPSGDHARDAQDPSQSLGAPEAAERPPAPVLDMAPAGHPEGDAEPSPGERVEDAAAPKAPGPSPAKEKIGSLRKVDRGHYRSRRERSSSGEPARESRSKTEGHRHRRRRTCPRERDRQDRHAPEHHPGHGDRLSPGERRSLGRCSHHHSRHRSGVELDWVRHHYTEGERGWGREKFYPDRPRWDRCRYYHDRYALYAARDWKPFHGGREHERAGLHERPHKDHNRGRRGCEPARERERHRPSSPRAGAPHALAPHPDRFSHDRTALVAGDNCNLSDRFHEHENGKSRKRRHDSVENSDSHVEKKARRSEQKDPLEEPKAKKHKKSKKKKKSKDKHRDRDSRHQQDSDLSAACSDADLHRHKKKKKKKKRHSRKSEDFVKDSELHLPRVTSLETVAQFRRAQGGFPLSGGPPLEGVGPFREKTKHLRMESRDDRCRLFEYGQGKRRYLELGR
Procedure, shortened: (§1)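 Fragment (200 µM) or vehicle was incubated for 3 h with triplicate HEK293T lysate samples of 495 µg, which were then treated with Biotin-Ahx-Ub-VS at 0.5 µM final for 1 h. Labelled DUBs were enriched on NeutrAvidin, digested with LysC and trypsin, and analysed by diaPASEF LC-MS/MS. Values are average log2 fragment/vehicle ratios from an unpaired t-test on global-median-normalised Spectronaut label-free quantities, using proteins with ≥2 unique peptides.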

USP46 = USP46 (UniProt P62068)
Procedure, shortened: as §1

USP47 = target: T2, USP47 (UniProt Q96K76)
T2 sequence (whole entry): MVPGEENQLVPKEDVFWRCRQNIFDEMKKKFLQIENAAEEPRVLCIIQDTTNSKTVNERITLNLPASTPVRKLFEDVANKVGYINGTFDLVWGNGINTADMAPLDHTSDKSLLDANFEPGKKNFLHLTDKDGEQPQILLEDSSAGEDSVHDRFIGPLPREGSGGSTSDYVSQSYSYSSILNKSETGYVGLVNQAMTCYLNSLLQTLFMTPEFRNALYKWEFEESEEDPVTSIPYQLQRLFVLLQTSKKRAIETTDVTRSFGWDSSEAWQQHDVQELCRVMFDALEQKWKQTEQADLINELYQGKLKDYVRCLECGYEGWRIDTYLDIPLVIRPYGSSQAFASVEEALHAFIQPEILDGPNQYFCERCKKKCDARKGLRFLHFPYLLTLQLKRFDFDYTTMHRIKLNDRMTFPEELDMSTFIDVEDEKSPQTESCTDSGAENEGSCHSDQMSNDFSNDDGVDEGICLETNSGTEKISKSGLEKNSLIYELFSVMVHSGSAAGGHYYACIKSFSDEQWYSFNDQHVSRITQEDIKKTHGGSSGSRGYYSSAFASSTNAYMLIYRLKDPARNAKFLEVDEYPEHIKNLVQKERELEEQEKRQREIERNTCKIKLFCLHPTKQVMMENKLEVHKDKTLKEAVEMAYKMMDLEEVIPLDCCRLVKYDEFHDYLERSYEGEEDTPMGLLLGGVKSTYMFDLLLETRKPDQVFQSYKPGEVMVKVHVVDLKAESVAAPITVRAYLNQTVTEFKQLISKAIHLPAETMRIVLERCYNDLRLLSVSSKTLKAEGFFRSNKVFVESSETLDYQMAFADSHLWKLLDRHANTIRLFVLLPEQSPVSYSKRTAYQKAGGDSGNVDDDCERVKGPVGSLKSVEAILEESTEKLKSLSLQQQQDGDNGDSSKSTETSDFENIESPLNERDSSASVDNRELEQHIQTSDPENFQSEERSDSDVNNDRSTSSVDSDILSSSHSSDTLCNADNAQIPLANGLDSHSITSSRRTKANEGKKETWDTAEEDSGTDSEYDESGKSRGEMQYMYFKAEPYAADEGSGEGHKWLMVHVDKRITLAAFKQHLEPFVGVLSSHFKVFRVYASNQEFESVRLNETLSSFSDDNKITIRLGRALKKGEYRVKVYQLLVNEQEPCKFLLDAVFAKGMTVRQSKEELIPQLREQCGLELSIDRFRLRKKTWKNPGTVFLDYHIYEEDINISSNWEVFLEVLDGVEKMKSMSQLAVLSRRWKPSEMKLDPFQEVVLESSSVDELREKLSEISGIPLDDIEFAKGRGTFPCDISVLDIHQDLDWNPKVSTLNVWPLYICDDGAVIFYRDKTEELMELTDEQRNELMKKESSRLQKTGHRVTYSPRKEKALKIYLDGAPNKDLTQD
Procedure, shortened: as §1

USP48 = target: T3, USP48 (UniProt Q86UV5)
T3 sequence (whole entry): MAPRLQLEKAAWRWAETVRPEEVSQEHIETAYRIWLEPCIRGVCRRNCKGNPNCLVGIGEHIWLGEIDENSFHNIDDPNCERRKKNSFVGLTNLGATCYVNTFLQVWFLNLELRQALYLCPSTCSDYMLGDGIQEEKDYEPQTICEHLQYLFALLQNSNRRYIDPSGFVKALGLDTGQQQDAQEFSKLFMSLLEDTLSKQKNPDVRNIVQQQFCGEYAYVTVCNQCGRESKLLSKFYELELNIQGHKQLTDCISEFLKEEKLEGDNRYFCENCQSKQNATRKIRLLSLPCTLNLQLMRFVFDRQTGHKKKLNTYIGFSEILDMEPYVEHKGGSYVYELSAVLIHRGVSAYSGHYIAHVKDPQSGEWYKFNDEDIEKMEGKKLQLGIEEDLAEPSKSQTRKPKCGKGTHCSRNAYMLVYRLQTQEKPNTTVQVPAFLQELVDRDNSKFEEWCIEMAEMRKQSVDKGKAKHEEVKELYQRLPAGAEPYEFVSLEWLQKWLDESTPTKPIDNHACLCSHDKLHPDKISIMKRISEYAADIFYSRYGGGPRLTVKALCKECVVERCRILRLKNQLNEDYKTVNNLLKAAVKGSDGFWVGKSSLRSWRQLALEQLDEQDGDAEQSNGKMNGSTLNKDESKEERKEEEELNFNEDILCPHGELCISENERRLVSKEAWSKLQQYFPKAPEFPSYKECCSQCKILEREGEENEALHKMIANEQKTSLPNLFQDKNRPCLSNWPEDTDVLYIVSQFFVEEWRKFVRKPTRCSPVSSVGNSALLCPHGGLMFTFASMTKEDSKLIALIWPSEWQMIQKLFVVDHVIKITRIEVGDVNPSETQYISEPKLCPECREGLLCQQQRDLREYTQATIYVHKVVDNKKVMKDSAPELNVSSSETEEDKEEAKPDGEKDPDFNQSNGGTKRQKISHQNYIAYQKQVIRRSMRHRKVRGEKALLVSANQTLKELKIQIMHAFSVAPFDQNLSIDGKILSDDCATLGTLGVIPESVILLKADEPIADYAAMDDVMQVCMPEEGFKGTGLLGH
Procedure, shortened: as §1

USP5 = target: T4, USP5 (UniProt P45974)
T4 sequence (whole entry): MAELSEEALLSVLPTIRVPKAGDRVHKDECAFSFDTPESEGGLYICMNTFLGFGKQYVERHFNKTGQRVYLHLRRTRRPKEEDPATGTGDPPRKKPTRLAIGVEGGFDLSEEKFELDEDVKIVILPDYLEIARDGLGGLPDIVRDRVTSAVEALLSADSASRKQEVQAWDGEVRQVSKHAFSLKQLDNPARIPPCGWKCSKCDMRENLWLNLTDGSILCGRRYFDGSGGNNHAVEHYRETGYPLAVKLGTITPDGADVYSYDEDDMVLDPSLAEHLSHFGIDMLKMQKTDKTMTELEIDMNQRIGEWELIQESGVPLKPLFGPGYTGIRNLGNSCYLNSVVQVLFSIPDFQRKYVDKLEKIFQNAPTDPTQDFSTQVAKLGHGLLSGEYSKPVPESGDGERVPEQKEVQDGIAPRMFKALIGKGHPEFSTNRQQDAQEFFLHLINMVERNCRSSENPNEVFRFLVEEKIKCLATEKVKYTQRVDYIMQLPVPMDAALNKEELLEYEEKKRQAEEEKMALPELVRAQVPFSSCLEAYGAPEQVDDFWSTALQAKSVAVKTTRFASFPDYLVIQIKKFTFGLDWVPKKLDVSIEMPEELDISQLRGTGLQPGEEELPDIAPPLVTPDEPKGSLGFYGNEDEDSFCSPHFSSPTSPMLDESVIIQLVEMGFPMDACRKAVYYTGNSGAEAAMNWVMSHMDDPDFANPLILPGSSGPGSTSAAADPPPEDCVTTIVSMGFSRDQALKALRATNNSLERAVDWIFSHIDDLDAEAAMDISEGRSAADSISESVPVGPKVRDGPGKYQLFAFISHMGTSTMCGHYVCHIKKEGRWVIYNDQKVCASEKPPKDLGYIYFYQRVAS
Procedure, shortened: as §1

USP54 = USP54 (UniProt Q70EL1)
Procedure, shortened: as §1

USP7 = USP7 (UniProt Q93009)
Procedure, shortened: as §1

USP8 = target: T5, USP8 (UniProt P40818)
T5 sequence (whole entry): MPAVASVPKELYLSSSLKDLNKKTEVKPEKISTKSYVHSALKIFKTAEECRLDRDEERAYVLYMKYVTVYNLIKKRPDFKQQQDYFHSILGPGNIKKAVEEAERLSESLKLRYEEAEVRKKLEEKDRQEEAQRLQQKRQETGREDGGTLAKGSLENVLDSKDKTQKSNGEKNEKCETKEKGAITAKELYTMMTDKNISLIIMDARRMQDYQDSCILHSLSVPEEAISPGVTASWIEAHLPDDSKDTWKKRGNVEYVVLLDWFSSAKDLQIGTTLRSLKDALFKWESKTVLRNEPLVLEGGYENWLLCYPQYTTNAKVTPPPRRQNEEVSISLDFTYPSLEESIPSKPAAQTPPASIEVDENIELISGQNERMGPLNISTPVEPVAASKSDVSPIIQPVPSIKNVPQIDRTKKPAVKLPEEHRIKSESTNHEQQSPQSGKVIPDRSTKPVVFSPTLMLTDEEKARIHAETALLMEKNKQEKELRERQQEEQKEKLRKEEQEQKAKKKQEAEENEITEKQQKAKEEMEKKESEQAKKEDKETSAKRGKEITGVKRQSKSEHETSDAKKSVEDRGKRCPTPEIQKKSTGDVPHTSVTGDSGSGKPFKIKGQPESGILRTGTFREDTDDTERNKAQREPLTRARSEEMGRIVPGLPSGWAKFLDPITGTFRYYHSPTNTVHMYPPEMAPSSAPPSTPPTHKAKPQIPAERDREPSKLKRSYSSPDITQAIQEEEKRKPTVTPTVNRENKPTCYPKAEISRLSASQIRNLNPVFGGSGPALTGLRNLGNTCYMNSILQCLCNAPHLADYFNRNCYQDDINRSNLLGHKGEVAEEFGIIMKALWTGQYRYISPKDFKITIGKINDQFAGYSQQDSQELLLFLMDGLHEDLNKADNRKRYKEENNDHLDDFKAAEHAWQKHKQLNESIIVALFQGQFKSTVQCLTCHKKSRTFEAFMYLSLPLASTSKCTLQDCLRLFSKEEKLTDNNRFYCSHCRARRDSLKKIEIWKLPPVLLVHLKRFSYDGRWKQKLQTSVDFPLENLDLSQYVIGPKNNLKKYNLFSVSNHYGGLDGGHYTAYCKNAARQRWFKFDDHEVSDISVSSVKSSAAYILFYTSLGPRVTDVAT
Procedure, shortened: as §1

Measured: log2 ratio of Biotin-Ahx-Ub-VS probe labelling

USP7, sequence (Q93009 whole entry, looked up): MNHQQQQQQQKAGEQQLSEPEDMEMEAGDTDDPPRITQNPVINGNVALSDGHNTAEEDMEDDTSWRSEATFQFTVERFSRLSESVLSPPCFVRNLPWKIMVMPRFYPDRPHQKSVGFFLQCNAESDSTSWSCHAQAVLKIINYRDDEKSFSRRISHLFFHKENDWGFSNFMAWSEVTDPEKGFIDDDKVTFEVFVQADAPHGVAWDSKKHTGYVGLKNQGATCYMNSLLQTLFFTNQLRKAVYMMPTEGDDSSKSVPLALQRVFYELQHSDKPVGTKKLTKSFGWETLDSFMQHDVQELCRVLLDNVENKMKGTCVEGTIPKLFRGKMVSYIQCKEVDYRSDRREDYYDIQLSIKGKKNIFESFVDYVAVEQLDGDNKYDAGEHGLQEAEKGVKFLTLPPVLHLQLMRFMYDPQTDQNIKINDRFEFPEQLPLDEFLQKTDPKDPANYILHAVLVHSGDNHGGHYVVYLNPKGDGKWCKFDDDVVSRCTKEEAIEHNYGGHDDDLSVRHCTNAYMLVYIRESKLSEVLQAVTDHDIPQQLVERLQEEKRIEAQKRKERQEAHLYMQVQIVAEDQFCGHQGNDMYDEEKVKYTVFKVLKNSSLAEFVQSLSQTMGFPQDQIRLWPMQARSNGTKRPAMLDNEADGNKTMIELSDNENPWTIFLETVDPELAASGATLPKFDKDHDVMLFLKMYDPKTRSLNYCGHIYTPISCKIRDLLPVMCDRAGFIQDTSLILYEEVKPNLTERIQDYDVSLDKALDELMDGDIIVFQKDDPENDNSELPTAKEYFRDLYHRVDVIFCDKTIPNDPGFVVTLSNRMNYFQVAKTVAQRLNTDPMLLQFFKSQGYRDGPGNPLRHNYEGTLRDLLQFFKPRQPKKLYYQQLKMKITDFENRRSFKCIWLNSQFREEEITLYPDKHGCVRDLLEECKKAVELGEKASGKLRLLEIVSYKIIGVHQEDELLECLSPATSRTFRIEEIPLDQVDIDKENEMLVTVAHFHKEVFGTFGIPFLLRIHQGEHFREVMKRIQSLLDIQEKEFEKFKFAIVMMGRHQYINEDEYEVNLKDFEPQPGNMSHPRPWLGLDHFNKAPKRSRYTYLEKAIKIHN
USP54, sequence (Q70EL1 whole entry): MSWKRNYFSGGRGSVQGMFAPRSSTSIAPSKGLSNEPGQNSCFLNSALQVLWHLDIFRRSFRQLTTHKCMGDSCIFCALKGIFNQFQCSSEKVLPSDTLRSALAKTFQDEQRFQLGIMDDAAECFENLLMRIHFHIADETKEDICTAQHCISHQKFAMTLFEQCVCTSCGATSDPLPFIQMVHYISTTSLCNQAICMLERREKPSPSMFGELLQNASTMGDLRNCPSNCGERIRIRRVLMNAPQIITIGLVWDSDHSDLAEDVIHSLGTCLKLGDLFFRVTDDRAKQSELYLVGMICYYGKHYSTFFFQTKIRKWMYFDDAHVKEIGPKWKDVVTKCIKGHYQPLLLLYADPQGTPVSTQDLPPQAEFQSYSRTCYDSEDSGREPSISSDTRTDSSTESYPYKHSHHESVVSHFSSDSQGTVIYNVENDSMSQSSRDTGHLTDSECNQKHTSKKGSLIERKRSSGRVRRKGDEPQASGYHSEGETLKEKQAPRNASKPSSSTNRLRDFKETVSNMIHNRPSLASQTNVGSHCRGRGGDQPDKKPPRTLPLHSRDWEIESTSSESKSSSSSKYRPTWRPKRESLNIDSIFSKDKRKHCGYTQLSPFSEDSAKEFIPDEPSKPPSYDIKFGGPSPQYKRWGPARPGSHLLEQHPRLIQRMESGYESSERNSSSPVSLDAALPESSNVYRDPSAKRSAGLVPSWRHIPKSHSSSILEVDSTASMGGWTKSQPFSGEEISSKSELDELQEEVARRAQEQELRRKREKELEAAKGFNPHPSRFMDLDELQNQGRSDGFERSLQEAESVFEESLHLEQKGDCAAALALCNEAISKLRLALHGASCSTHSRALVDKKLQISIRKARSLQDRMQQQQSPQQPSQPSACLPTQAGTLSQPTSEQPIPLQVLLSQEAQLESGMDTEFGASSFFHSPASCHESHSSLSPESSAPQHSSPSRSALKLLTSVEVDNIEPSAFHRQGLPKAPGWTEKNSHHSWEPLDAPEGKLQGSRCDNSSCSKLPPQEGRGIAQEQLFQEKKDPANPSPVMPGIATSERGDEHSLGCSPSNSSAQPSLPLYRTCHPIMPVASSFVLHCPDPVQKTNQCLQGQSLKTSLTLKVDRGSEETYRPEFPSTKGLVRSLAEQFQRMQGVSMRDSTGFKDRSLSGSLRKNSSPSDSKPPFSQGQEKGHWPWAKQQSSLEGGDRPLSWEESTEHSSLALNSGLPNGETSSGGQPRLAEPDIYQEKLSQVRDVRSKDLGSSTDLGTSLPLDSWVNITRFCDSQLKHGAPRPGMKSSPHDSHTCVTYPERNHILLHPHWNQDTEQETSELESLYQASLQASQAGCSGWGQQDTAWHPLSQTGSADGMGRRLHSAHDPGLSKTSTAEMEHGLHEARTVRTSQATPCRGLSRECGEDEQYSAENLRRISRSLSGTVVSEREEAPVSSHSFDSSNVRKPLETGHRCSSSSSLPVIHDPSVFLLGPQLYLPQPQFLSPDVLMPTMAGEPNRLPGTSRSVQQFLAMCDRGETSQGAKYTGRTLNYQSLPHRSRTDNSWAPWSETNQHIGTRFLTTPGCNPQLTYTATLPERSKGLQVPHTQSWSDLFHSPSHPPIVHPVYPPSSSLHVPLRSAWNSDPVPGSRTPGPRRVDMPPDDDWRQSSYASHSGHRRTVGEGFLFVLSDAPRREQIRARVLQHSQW
USP46, sequence (P62068 whole entry): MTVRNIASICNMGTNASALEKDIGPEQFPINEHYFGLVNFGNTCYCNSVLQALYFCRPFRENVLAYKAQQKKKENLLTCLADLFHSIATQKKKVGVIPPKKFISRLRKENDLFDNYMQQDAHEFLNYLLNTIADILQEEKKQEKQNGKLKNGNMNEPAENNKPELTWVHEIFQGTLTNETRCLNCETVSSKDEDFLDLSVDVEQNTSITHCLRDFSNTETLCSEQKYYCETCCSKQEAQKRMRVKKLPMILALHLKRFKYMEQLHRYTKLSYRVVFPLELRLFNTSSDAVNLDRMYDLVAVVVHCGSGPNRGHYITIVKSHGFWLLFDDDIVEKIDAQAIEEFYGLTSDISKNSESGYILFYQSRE

Cc1cccc(N2CCC(NC(=O)CCl)C2=O)c1 (stereo not drawn)
inactive: USP42 -0.395 | USP46 0.013 | USP47 -0.0227 | USP48 -0.138 | USP5 -0.179 | USP54 0.699 | USP7 -0.204 | USP8 -0.325
